Pf growth 96h: P. falciparum growth inhibition at 96 hour, primary screen for plastid delayed-death inhibitors; 320,000 compounds, 6.9% hits; AID 504834; Potency, µM (titrated, usually from 28.7 µM), usual class: inhibitors; P. falciparum luciferase reporter growth, 96 h
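96 h incubation, 37 C, 5% CO2, of luciferase-reporter P. falciparum-infected RBCs (2% hematocrit, 0.05% parasitemia final) with test compounds; endpoint luminescence.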
Pf growth 48h: inhibits P. falciparum growth in the first generation, 48 h; 310,000 compounds, 5.9% hits; Potency, µM (highest dose often 28.7 µM), actives largely listed as inhibitors; P. falciparum luciferase growth in erythrocytes, 48 h
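Here the parasites carry a stable luciferase gene and grow inside erythrocytes in Albumax-based RPMI medium with compound for one erythrocytic cycle. Activity is scored as loss of luminescent signal.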
CHX counter: affects cycloheximide protein synthesis inhibition readout, counter-screen; cell reporter, cycloheximide protein synthesis inhibition counterscreen; max response, %; AID 2314; 300,000 compounds, 12% hits; in the data active = max response mostly above about 13%, no sharp cut-off; inactive = mostly below about 14%; note: read at 38.3 µM for the half of the compounds with a filed dose
Shiga inhibitor: Shiga toxin inhibition; Vero cells, Shiga toxin protein synthesis inhibition reporter; inhibition, % at 38.7 µM; 290,000 compounds, 9.2% hits; in the data active = inhibition mostly above about 28%, no sharp cut-off; inactive = mostly below about 43%
HCMV antiviral: inhibitors of human cytomegalovirus | HFF cells, HCMV-luciferase reporter, 72 h; active compounds read low | activity change, negative = inhibition, % at 57.5 µM | 410,000 compounds, 4.5% hits; in the data active = activity change below about -60%; inconclusive = no clear call, values can overlap the other calls; inactive = above about -39%
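Luciferase read-out from HCMV-luciferase-infected HFFs (MOI 1 PFU/cell) 72 h post infection at 37C; compounds added after 16 h cell attachment; activity normalized between buffer-only basal and Salinomycin (10uM) inhibitor controls.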
Large screens that a line does not name were inactive. Rows were chosen to be rich in hits. Some 20% of all compounds tested hit in one or more screens of this group. Unless noted, calls come from the whole dose curve; as a rule, active = well fitted inhibition curve with a large enough effect; inconclusive = small, poorly fitted or top-dose-only effect, or another doubt; inactive = no such curve, though single readings can be large or run the other way.

O=C(Nc1nccs1)c1cccc(NC(=O)C2CC2)c1	Pf growth 96h 13µM
CCN(CC)S(=O)(=O)c1ccc(N2CCCCC2)c(NC(=O)/C(C#N)=C/c2ccc(OC)cc2)c1	Pf growth 96h 11.7µM, Pf growth 48h inconclusive
COc1ccc2[nH]c(=O)c(CN(CC3CCCO3)S(=O)(=O)c3ccccc3)cc2c1 (stereo unspecified)	Pf growth 96h 1.7µM
CN(/N=C/c1ccc([N+](=O)[O-])o1)c1ccccc1	CHX counter 33.3, HCMV antiviral -78.0
CC(=O)c1cccc(NC(c2ccc(F)cc2)c2nnc(-c3ccccc3)o2)c1 (stereo unspecified)	none (no result: Pf growth 96h, Pf growth 48h, CHX counter, Shiga inhibitor)
CCCOc1ccc(-c2csc3nc[nH]c(=O)c23)cc1	CHX counter 41, Shiga inhibitor 47
O=C(NCc1ccco1)C1CCCN(S(=O)(=O)c2ccc(Br)cc2)C1 (stereo unspecified)	Pf growth 96h 15µM, HCMV antiviral inconclusive
Cc1c(N=C2C=CC(=O)c3ccccc32)c(=O)n(-c2ccccc2)n1C	Pf growth 96h 15µM, Pf growth 48h inconclusive
Cc1ccccc1N1C(=O)C(Cl)=C(N2CCOCC2)C1=O	none
O=C(Cc1ccc(NC(=O)N2CCSc3ncccc32)cc1)NCc1ccccc1Cl	none (no result: Pf growth 96h, Pf growth 48h, CHX counter, Shiga inhibitor)
COc1cccc(-c2csc(N3CCN(C(=S)Nc4ccccc4)CC3)n2)c1	Pf growth 96h inconclusive, Pf growth 48h inconclusive
CCOc1ccc2[nH]cc(S(=O)(=O)c3ccc(C)cc3)c(=O)c2c1	Pf growth 48h inconclusive
COCCNC(=O)c1cccc(OC2CCN(Cc3ccccc3C)CC2)c1	Pf growth 96h 1.5µM
CCOC(=O)c1ccc(Nc2ccc(C(C)=O)cc2)cc1	none (no result: Pf growth 96h, Pf growth 48h, CHX counter, Shiga inhibitor)
COc1cc2c(cc1OC)CN(C(C)C(=O)N1CCc3ccccc31)CC2 (stereo unspecified)	Pf growth 96h inconclusive (no result: Pf growth 48h)
CNC(=S)/N=C/NOCc1ccc(Cl)cc1Cl	Pf growth 96h 14.7µM, Pf growth 48h inconclusive, HCMV antiviral -78.2
CCC1NC(=O)c2cc3ccccc3cc2-n2c1nc1ccc(OC)cc1c2=O (stereo unspecified)	none (no result: Pf growth 96h, Pf growth 48h, CHX counter, Shiga inhibitor)
Nc1nonc1-n1nnc(C(=O)N/N=C/c2ccc(Br)cc2)c1-c1ccc2c(c1)OCO2	Pf growth 96h 0.059µM, Pf growth 48h 0.21µM, HCMV antiviral active
CCNc1nn2ccccc2c1/C=C(\C#N)C(=O)OCC	none
Nc1ccn([C@@H]2O[C@H](CNCc3ccc(N4CCNCC4)cc3)[C@@H](O)[C@H]2O)c(=O)n1	none (no result: Pf growth 96h, Pf growth 48h, CHX counter, Shiga inhibitor)
O=C(Nc1ccon1)c1cc2c(s1)CCCCCC2	Pf growth 48h 3.7µM, CHX counter 29.8, Shiga inhibitor 64.1 (no result: Pf growth 96h)
Cc1ccccc1OCC(O)CNC1CCC(NCC(O)COc2ccccc2C)CC1 (stereo unspecified)	Pf growth 96h 3.7µM, Pf growth 48h 0.93µM, HCMV antiviral -100
O=C(Nc1ccc2ccccc2c1)c1ccccc1F	CHX counter 24.0
CC(=O)NC(CC(=O)NCCN1C(=O)S/C(=C\c2ccccc2)C1=O)c1ccccc1 (stereo unspecified)	Pf growth 96h inconclusive, Pf growth 48h inconclusive
O=C(NCc1ccco1)c1ccccc1NC(=O)C1CC(=O)N(c2ccc(Cl)cc2)C1 (stereo unspecified)	Pf growth 96h 7.38µM
O=C(N/N=C/C=C\c1ccccc1)c1cnccn1	none
CC1(C)CC2CC(C)(CN2S(=O)(=O)c2ccccc2[N+](=O)[O-])C1 (stereo unspecified)	none (no result: Pf growth 96h, Pf growth 48h, CHX counter, Shiga inhibitor)
CSc1ccccc1NC(=S)Nc1ccc(S(N)(=O)=O)cc1	none
O=C(Nc1ccncc1)c1cc2ccccc2cc1O	Pf growth 96h 8.3µM, Pf growth 48h inconclusive (no result: CHX counter, Shiga inhibitor)
Cc1oncc1C(=O)Nc1cccc2ccccc12	Pf growth 96h inconclusive
NC1=NC[C@H](Cc2ccc(O)cc2)N1CCc1cccc(F)c1	Pf growth 96h 2.3µM, Pf growth 48h 13µM
Cc1ccc(C(=O)NCC(=O)N2CCCCCCC2)cc1	Pf growth 48h inconclusive (no result: CHX counter, Shiga inhibitor)
CNC(=O)CN1C(=O)c2cccc3cccc1c23	none (no result: Pf growth 96h)
Cc1ccc(OCc2cc(C(=O)N3CC4C[C@@H]5CC3C[C@H](C4)C5)no2)cc1C	CHX counter 35, Shiga inhibitor 135
CCOc1ccc2c(c1)OC1(CCC(C)C1)CC2=O (stereo unspecified)	none (no result: Pf growth 96h, Pf growth 48h, CHX counter, Shiga inhibitor)
COc1ccc(C2/C(=C(/O)c3ccc4c(c3)CC(C)O4)C(=O)C(=O)N2CCCN2CCOCC2)cc1 (stereo unspecified)	CHX counter 19
Fc1cccc(/C=N/Nc2ccc3ccccc3n2)c1	CHX counter 20.8
COc1ccc2sc(-c3ccccc3OC)c(-c3ccc4c(c3)OCCO4)c2c1	Pf growth 96h 2.62µM, Pf growth 48h 10.4µM (no result: CHX counter, Shiga inhibitor)
Cc1ccccc1C(=O)NNC(=O)c1cccc([N+](=O)[O-])c1	none
CC1CC(=O)c2cnc(Nc3ccccc3)nc2C1 (stereo unspecified)	CHX counter 48 (no result: Pf growth 96h)

Screening results as filed in PubChem BioAssay.
